# High-throughput results (PubChem BioAssay)
# Cycloheximide cs: counter-screen hit for Shiga toxin inhibitors, cycloheximide | max response, % | 300,000 compounds, 12% hits | cell reporter, cycloheximide protein synthesis inhibition counterscreen | AID 2314; in the data active means max response mostly above about 13%, no sharp cut-off; inactive means mostly below about 14%; further: read at 38.3 µM for the half of the compounds with a filed dose
# TbPYK inhibitor: T. brucei pyruvate kinase inhibition. Q57TT1. TbPYK enzyme, Kinase-Glo Plus ATP luminescence, 45 min. Potency, µM (series often up to 76.8 µM), actives largely listed as inhibitors. 410,000 compounds, 0.12% hits; further: nearly all actives have a fitted effect of over 50% in size
#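 In this concentration-response screen, enzyme-free wells defined baseline while DMSO plates tracked drift. Each reaction combined TbPYK, substrate, compound and 130 uM ADP for 45 min at room temperature. Kinase-Glo Plus luminescence gave the signal.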
# Sm TGR block: S. mansoni TGR enzyme inhibition; Q962Y6; purified TGR, DTNB reduction, TNB absorbance 405 nm; Potency, µM (titrated, usually from 114 µM), hits mostly inhibitors; 360,000 compounds, 3% hits; AID 485364; further: nearly all actives have a fitted effect of over 60% in size
#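 First, TGR (20 nM dispensed) and NADPH were mixed with compound. Second, a 15 min room-temperature incubation followed. Third, further NADPH and then DTNB were added to start the reaction. Finally, TNB absorbance was monitored kinetically.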
# Shiga inhibitor: blocks Shiga toxin action in Vero cells. inhibition, % at 38.7 µM. AID 2315. 290,000 compounds, 9.2% hits. Vero cells, Shiga toxin protein synthesis inhibition reporter; in the data active means inhibition mostly above about 28%, no sharp cut-off; inactive means mostly below about 43%
# LmPK inh: inhibitors of Leishmania mexicana pyruvate kinase; Q27686; purified LmPK, Kinase-Glo ATP luminescence, 1 h; Potency, µM (series often up to 57.5 µM), actives largely listed as inhibitors; 290,000 compounds, 0.37% hits
#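 ATP generated from ADP (0.1 mM) and PEP (0.5 mM) by 0.1 nM LmPK over 1 h at room temperature (pH 7.2 imidazole buffer) was detected by coupled luciferase luminescence. Values were normalized to uninhibited and no-enzyme wells.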
# Giardia FBPA inh: blocks Giardia fructose-bisphosphate aldolase activity | purified Giardia FBPA | 290,000 compounds, 0.71% hits | AID 2451 | Potency, µM (highest dose often 59.6 µM), actives largely listed as inhibitors | A8B2U2; further: nearly all actives have a fitted effect of over 55% in size
# Target sequence (A8B2U2 whole entry, looked up): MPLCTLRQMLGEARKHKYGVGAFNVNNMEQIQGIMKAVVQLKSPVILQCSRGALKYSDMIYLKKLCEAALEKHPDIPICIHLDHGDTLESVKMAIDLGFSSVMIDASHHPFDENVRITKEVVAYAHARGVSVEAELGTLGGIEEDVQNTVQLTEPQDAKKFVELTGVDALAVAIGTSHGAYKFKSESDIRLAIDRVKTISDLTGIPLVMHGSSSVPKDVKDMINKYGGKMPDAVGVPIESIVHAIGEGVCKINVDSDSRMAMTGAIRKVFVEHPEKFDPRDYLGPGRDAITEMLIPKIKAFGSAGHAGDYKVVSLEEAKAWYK
#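 Giardia FBPA (40 nM reagent) was preincubated 10 min at RT with compound (up to 57.5 uM final), then substrate plus GAPDH/TPI/NAD/arsenate coupling system with diaphorase/resazurin was added; resorufin fluorescence (525/598 nm) was read after 20 min.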
# Numbers stand for hits; . = inactive; ? = inconclusive; / = not tested or not shown; [ ] = remark or other dose. Shown is part of a subset that was picked to be rich in hits. Unless noted, the call rests on the fitted dose curve; in most records, active means well fitted curve in the direction sought with a large enough effect; inconclusive means small, poorly fitted or top-dose-only effect, or another doubt; inactive means no such curve, though single readings can be large; an effect the other way counts as inactive or inconclusive.
SMILES,Cycloheximide cs,TbPYK inhibitor,Sm TGR block,Shiga inhibitor,LmPK inh,Giardia FBPA inh
O=C(COC(=O)/C=C/c1ccccc1Cl)Nc1cccnc1Cl,/,.,/,/,/,/
Cc1cc(NC(=O)c2ccccc2)n(-c2nc3ccccc3[nH]2)n1,.,.,.,.,.,.
COc1ccc(C(=O)N/N=C/c2c(CO)cnc(C)c2O)cc1,.,.,.,.,.,.
CCn1nc(C)cc1C(=O)NC1CCCc2c1cnn2-c1cc(F)cc(F)c1 (stereo not drawn),.,.,?,.,.,/
O=C(CSc1ccc(-c2ccccn2)nn1)c1ccccc1,49,.,.,87,.,?
CCOC(=O)c1c(NC(=O)c2ccc(S(=O)(=O)N(C)C3CCCCC3)cc2)sc2c1CCN(C(C)C)C2,/,.,.,/,/,/
C=C1CC[C@@H]2[C@](C)(CO)[C@H](O)CC[C@@]2(C)[C@@H]1/C=C/C1=CCOC1=O,.,.,40µM,.,.,.
COc1cccc(-n2ccn(CC(=O)c3ccc(F)cc3)c(=O)c2=O)c1,/,.,.,/,/,/
Cc1cc(C(=O)CSc2nncn2C)c(C)n1-c1ccccc1,34.1,.,.,58.5,.,.
O=C(O)c1ccc(S(=O)(=O)/N=C2\C=C(Nc3ccccc3F)C(=O)c3ccccc32)cc1,.,.,45µM,.,.,?
Cc1ccc(-c2cc(C(=O)Nc3ccc(SC(F)F)cc3)no2)cc1F,/,.,.,/,/,/
O=C(O)c1ccc(N/N=C/c2cc3ccccc3nc2Cl)cc1,38,.,.,84,.,.
CCCC[C@@H]1CCCO[C@@](C(=O)NCC2CC2)(C(F)(F)F)C1,.,/,/,.,/,.
CC(/C=N/NC(=O)c1cc(C2CC2)[nH]n1)=C\c1ccccc1,9.5,.,.,.,.,.
Cc1ccc([C@@H]2CC=C(C(=O)O)[C@H](c3cccc(Cl)c3)N2S(=O)(=O)c2ccccc2C)cc1,/,.,/,/,/,/
CCC(C)N(C(=O)COc1ccc(NC(C)=O)cc1)C1CCS(=O)(=O)C1 (stereo not drawn),.,.,.,.,.,.
O=C(NC1=NCCS1)c1sc2cc(F)ccc2c1Cl,77,.,.,96,.,.
CCC1=C2CC[C@H]3C(=O)N(C)C(=O)[C@H]3[C@H]2[C@@]2(Cc3ccccc3)C(=NCC3CC3)OC(=O)N2C1=O,/,/,/,/,/,.
CC1(C)CC(=O)C(=CN2CCN(C(=O)c3ccco3)CC2)C(=O)C1,.,.,?,.,.,.
O=C(CCC(=O)c1ccc(F)cc1)Nc1ccccc1Cl,.,.,.,36,.,.
CCOC(=O)c1[nH]c2ccccc2c1NC(=O)c1ccc(OC(C)C)cc1,/,.,.,/,/,/
CC(=O)Nc1ccc(OC(=O)CC2SC(=O)NC2=O)cc1 (stereo not drawn),.,.,.,.,.,.
CCCN1C(=O)/C(=C/c2ccc(C)s2)NC1=S,20,.,?,.,.,.
O=C(NCCn1cc(SCc2ccc(F)cc2)c2ccccc21)c1c(F)cccc1F,14,.,.,.,.,?
Cn1cccc1/C=N/NC(=O)Cc1cccs1,.,.,.,49,.,.
SMILES,Cycloheximide cs,TbPYK inhibitor,Sm TGR block,Shiga inhibitor,LmPK inh,Giardia FBPA inh
CC1Sc2ccc(S(=O)(=O)N3CCC(C(=O)NCCc4ccccc4)CC3)cc2NC1=O (stereo not drawn),15,.,.,.,.,/
Cc1ccc(NC(=O)C2CCN(S(=O)(=O)c3ccc4c(c3)NC(=O)C(C)S4)CC2)c(Cl)c1 (stereo not drawn),16,.,.,.,.,/
COc1ccc(C(=O)N2CCN(Cc3cc(=O)n4nc(-c5ccccc5C)sc4n3)CC2)cc1OC,/,.,.,/,/,/
CSc1ccc(S(=O)(=O)NCc2ccc(Cl)cc2Cl)cc1,.,.,.,.,.,.
COc1ccc(N2C(=O)CC(Nc3ccc(C)cc3)C2=O)cc1 (stereo not drawn),.,.,.,.,.,.
Cc1cc2c(cc1S(=O)(=O)CCC(=O)N1CCN(c3ccccc3)CC1)OCC(=O)N2,/,.,.,/,/,/
Cc1ccc(C2CCN(C(=S)NC(C)C)C2)cc1 (stereo not drawn),.,.,.,64.1,.,.
COc1ccc(NCC(=O)N/N=C/C=C\c2ccccc2)cc1,21,.,.,19,.,?
O=C(NCc1ccco1)c1sc2cc(F)ccc2c1Cl,39,.,?,86,.,.
O=C(Nc1ccccc1)c1ccc2nc(-c3ccco3)c(-c3ccco3)nc2c1,.,?,3.2µM,.,.,?
Cc1cccnc1NC(=O)c1ccc(S(=O)(=O)NCc2ccco2)cc1,/,.,.,/,/,/
CCOc1ccccc1NC(=O)/C=C/c1ccccc1[N+](=O)[O-],45.4,.,.,.,.,.
c1ccc(COCC2CCNCC2)cc1,.,.,.,.,.,.
CCOC(=O)c1c(C)c(C(=O)N2CCN(C(=O)c3ccco3)CC2)c(C)n1C,.,.,.,.,.,.
